Hits are enriched below; roughly 6.6% of the tested compounds scored in any of these assays.
KB-3-1 tox: KB-3-1 parental cell cytotoxicity | KB-3-1 viability, CellTiter-Glo ATP luminescence, 72 h | 400,000 compounds, 1.4% hits | Potency, µM (titrated, usually from 46.1 µM), usual class: cytotoxic; further: on the % scale 0 is the no-effect control and ±100 the full control effect; nearly all actives have a fitted effect of over 60% in size
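Viability of parental KB-3-1 cells, measured by CellTiter-Glo luminescence, followed a 72 h incubation at 37 °C with pinned compounds in phenol-red-free DMEM containing 10% FBS.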
RGS4 inh: inhibitors of human regulator of G protein signaling 4; P49798; Transcreener GDP fluorescence polarization, RGS4-accelerated GTP hydrolysis; Potency, µM (titrated, usually from 114 µM), for inactives: top-dose activity change, negative = inhibition, actives largely listed as inhibitors; 390,000 compounds, 0.039% hits; further: on the % scale 0 is the no-effect control and ±100 the full control effect; nearly all actives have a fitted effect of over 75% in size
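MLSMR compounds (23 nl, pin-transferred) preincubated 10 min at room temperature with a 500nM (2x) first reagent, then RGS4 at 900nM (2x) plus Transcreener GDP mix added; fluorescence polarization (620/688 nm) read before and after 90 min at 30 °C.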
SW480 rereplic: DNA re-replication induction in SW480 cells | Potency, µM (highest dose often 46.1 µM), inactives show at the top dose re-replication activation, hits mostly activators | AID 624297 | 340,000 compounds, 1.8% hits | SW480 DNA re-replication, Hoechst DNA content imaging, 48 h; further: % of control where 0% means no effect; nearly all actives have a fitted effect of over 55% in size
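Readout is total intensity of Hoechst-stained nuclei, excited at 405 nm and collected at 500-530 nm. Compound treatment lasted 48 hr at 37 C in 5% CO2 before staining.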
TSG101-PTAP inh: blocks PTAP/TSG101 interaction to inhibit HIV-1 budding; Potency, µM (top dose mostly 115 µM), without a hit: at the top dose activity change, negative = inhibition, hits mostly inhibitors; Fluorescence polarization, FITC-PTAP peptide / Tsg101 binding; AID 493005; Q99816; 340,000 tested, under 10 active; active means well fitted inhibition curve with a large enough effect in the main read-out, with a control signal flat, not every such curve was filed as active; inconclusive means small, poorly fitted or top-dose-only effect, or effect the other way, or a change in a side signal; inactive means no such curve, though single readings can be large or run the other way; further: % of control where 0% means no effect
Target sequence (Q99816 whole entry, looked up): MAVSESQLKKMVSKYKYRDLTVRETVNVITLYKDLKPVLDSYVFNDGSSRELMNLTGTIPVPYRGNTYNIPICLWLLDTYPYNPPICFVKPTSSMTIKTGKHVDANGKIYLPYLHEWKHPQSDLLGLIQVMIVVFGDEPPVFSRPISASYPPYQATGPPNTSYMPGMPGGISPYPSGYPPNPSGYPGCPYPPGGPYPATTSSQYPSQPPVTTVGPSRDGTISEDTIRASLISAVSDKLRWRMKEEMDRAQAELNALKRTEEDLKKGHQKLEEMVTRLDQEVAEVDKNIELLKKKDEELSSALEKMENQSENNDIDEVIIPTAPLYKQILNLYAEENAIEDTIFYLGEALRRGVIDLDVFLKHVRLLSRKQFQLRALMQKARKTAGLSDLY
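Compounds were pin-transferred onto Tsg101 binding domain (10 uM final) in HEPES pH 7.5 buffer, then FITC-PTAP peptide was added at 50 nM final. After 20 min at RT, polarization reported peptide displacement across a qHTS concentration series.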
KB-V1 cytotox: kills drug-selected multidrug resistant KB-V1 cells. AID 1347076. KB-V1 MDR cells viability, CellTiter-Glo, 72 h. Potency, µM (series often up to 46.1 µM), actives largely listed as cytotoxic. 400,000 compounds, 3.4% hits; further: on the % scale 0 is the no-effect control and ±100 the full control effect; nearly all actives have a fitted effect of over 60% in size
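Cytotoxicity toward P-gp-expressing KB-V1 cells was determined as loss of CellTiter-Glo luminescence after 72 h at 37 degrees C. Compounds were tested in quantitative HTS format across a concentration range, with curves fitted to normalized data.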
MCF10A rerep: DNA re-replication induction in MCF 10a cells. Potency, µM (doses to about 46.1 µM), inactives show at the highest dose activity, positive = re-replication, usual class: activators. MCF 10A DNA re-replication, Hoechst nuclear intensity, 48 h. 350,000 compounds, 2.9% hits. AID 624296; further: % of control where 0% means no effect; nearly all actives have a fitted effect of over 50% in size
* marks the source's active call; other numbers are inactive results. Unless noted, the call rests on the fitted dose curve; in most records, active means well fitted curve in the direction sought with a large enough effect; inconclusive means small, poorly fitted or top-dose-only effect, or another doubt; inactive means no such curve, though single readings can be large; an effect the other way counts as inactive or inconclusive. Potency means the concentration at half of the fitted maximal effect.

What do the screens show for `COc1cccc(N2CCN(C(=O)c3ccc4c(Cl)c5c(nc4c3)CCCC5)CC2)c1`?
KB-3-1 tox: inactive; RGS4 inh: -8.3%; KB-V1 cytotox: inactive

How did Cn1c(=O)n(C/C=C/c2ccccc2)c(=O)c2c1nc1n2CCN1c1ccccc1 do in these assays?
RGS4 inh: -34.9%

Results for CCN(Cc1ccccc1)S(=O)(=O)c1ccc(C(=O)N(CCCN(C)C)c2nc3c(C)c(C)ccc3s2)cc1 ?
KB-3-1 tox: inconclusive; RGS4 inh: 6.4%; SW480 rereplic: 6.51µM*; TSG101-PTAP inh: -5.7%; KB-V1 cytotox: inconclusive; MCF10A rerep: 15.8µM*

How did O=C1NC2(CCCCC2)C(=O)N1CC(=O)N1CCc2ccccc21 do in these assays?
KB-3-1 tox: inactive; RGS4 inh: 4.5%; SW480 rereplic: 8.9%; TSG101-PTAP inh: -17.2%; KB-V1 cytotox: inactive; MCF10A rerep: -27.5%

How did COc1cccc(C(c2sc3nc(-c4ccco4)nn3c2O)N2CCN(C)CC2)c1 (configuration not stated) do in these assays?
KB-3-1 tox: inactive; RGS4 inh: -14.9%; KB-V1 cytotox: inconclusive

What do the screens show for `CCOC(=O)c1c(C)[nH]c(C)c1C(=O)COC(=O)/C=C/c1ccc(OC)cc1`?
KB-3-1 tox: inconclusive; RGS4 inh: 8.0%; SW480 rereplic: 16.4µM*; TSG101-PTAP inh: -0.8%; KB-V1 cytotox: 13µM*; MCF10A rerep: 7.8%

How did Cc1ccc(-c2nc(CSc3nc4ccccc4c(=O)n3CCO)cs2)cc1 do in these assays?
KB-3-1 tox: inactive; RGS4 inh: 3.6%; SW480 rereplic: 0.2%; TSG101-PTAP inh: -0.9%; KB-V1 cytotox: inactive; MCF10A rerep: inconclusive

How did Cc1cccn2c(=O)c3cc(C(=O)NC4CCCC4)c(=N)n(C4CCCCC4)c3nc12 do in these assays?
KB-3-1 tox: inactive; RGS4 inh: 9.5%; SW480 rereplic: 3.26µM*; TSG101-PTAP inh: -13.8%; KB-V1 cytotox: inactive; MCF10A rerep: 25.5%

Results for Cc1cc(C)c2[nH]c(=O)c(C(c3nnnn3CC3CCCO3)N3CCC(C)CC3)cc2c1 (configuration not stated) ?
KB-3-1 tox: inactive; RGS4 inh: -9.4%; SW480 rereplic: inconclusive; TSG101-PTAP inh: -4.0%; KB-V1 cytotox: 4.61µM*; MCF10A rerep: 18.5%

What do the screens show for `Cn1c(N2CCN(S(=O)(=O)c3ccc(Cl)cc3)CC2)nc2ccccc21`?
KB-3-1 tox: inactive; RGS4 inh: 7.9%; SW480 rereplic: -11.5%; TSG101-PTAP inh: 0.1%; KB-V1 cytotox: 16.4µM*; MCF10A rerep: -1.6%

Results for Nc1nc2ccc(Cl)cc2[nH]1 ?
KB-3-1 tox: inactive; RGS4 inh: 10.0%; SW480 rereplic: -0.3%; TSG101-PTAP inh: -0.9%; KB-V1 cytotox: inactive; MCF10A rerep: -1.1%

What do the screens show for `CCC(C(=O)N1CCN(c2ccccc2)CC1)n1c(C)c2cnn(-c3ccccc3)c(=O)c2c1C` (configuration not stated)?
KB-3-1 tox: inactive; RGS4 inh: -8.1%; KB-V1 cytotox: inactive

How did Cc1cc(C)nc(SC2=CS(=O)(=O)c3ccccc32)n1 do in these assays?
KB-3-1 tox: 18.4µM*; RGS4 inh: 9.8%; SW480 rereplic: 20.6µM*; TSG101-PTAP inh: -5.1%; KB-V1 cytotox: inconclusive; MCF10A rerep: 16.4µM*

Results for Cc1ccc(Nc2cc(C)nc(-n3nc(C)cc3C)n2)cc1 ?
RGS4 inh: 0.0%

What do the screens show for `O=[N+]([O-])c1ccc(NN=Cc2ccccc2O)nc1`?
KB-3-1 tox: inactive; RGS4 inh: 15.4%; SW480 rereplic: 2.59µM*; TSG101-PTAP inh: -2.0%; KB-V1 cytotox: inactive; MCF10A rerep: inconclusive

How did CN(CC(=O)NC(=O)NCc1ccco1)Cc1nc2ccccc2c(=O)[nH]1 do in these assays?
KB-3-1 tox: inactive; RGS4 inh: -12.9%; SW480 rereplic: 5.17µM*; TSG101-PTAP inh: -4.4%; KB-V1 cytotox: inactive; MCF10A rerep: inconclusive
